Measured values published in PubChem BioAssay (NCATS).
Results filed as inconclusive are left out. The source made the active and inactive calls. Calls come from the whole dose curve; as a rule, active = well fitted cell-killing curve with a large enough effect; inconclusive = small, poorly fitted or top-dose-only effect, or effect the other way; inactive = flat fitted curve, though single readings scatter.
% is set by controls: 0 for no effect and ±100 for the full control effect.

The molecules below were run on Es-2 (assay: Primary qHTS to identify gynecologic anti-cancer compounds using libraries of approved drugs and bioactive compounds (AID 1345084; note: nearly all actives have a fitted effect of over 55% in size)). Settings: Gynecologic cancer cell panel viability, ATPlite luminescence, 48 h; series mostly up to 57.5 µM; activity change, negative = cytotoxicity: at the top concentration.
Procedure, shortened: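 ATP-based viability (ATPlite), 1,000 cells/well, 16 h pre-incubation, 48 h compound at 37 C, 5% CO2, 15 min RT before read.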
With `CC(c1c[nH]c2ccccc12)C(O)C(=O)O` (centres undefined) the “activity change, negative = cytotoxicity” value was 1.22% (inactive).
`CC(C)C(=O)c1cn(CC(=O)COc2ccc(Oc3ccccc3)cc2)c2ccc(C(=O)O)cc12` was tested, and the “activity change, negative = cytotoxicity” value was 5.59% (inactive).
In the case of `CC1=C(C)C(=O)OC(C(C)(O)C2CCC3C4CC=C5CC(OC6OC(COC7OC(CO)C(O)C(O)C7O)C(O)C(O)C6O)CC(O)C5(C)C4CCC32C)C1` (centres undefined), the “activity change, negative = cytotoxicity” value is reported as 1.75% [at 25.3 µM] (inactive).
For `CC(=O)OC[C@@]12[C@H](O)C[C@]3(C)C(=CCC4[C@@]5(C)CC[C@H](O[C@@H]6O[C@H](C(=O)O)[C@@H](O[C@@H]7O[C@H](CO)[C@@H](O)[C@H](O)[C@H]7O)[C@H](O)[C@H]6O[C@@H]6O[C@H](CO)[C@@H](O)[C@H](O)[C@H]6O)[C@](C)(CO)C5CC[C@]43C)[C@@H]1CC(C)(C)[C@@H](OC(C)=O)[C@@H]2O` (some centres undefined), the activity change, negative = cytotoxicity was 3.37% [at 11.6 µM] (inactive).
For `CC12CCC3c4ccc(O)cc4CCC3C1CCC2OC1OC(C(=O)O)C(O)C(O)C1O` (centres undefined), the “activity change, negative = cytotoxicity” value was 0.711% (inactive).
With `COc1ccccc1-n1c(SCC(=O)Nc2nc3ccc(C)cc3s2)nc2c(c1=O)SCC2` the “activity change, negative = cytotoxicity” value was -1.36% [at 25.3 µM] (inactive).
`CC1(C)CC[C@]2(C(=O)O[C@@H]3O[C@H](CO)[C@@H](O)[C@H](O)[C@H]3O)CC[C@]3(C)C(=CCC4[C@@]5(C)C[C@@H](O)[C@H](O)[C@@](C)(CO)C5CC[C@]43C)C2C1` (some centres undefined) was tested, and the “activity change, negative = cytotoxicity” value was -15.2% [at 25.3 µM] (inactive).
`C=CC1(C)C=C2C(=O)CC3C(C)(C)CCCC3(C(=O)O)C2(O)CC1` (centres undefined) was tested, and the “activity change, negative = cytotoxicity” value was 5.88% [at 38.5 µM] (inactive).
`O=C(O)c1n[nH]c2c1C[C@H]1C[C@@H]21` was tested, and the “activity change, negative = cytotoxicity” value was -0.251% (inactive).
In the case of `COC(=O)C1=COC(O[C@@H]2O[C@H](CO)[C@@H](O)[C@H](O)[C@H]2O)/C(=C\COC(=O)c2ccc(OC3OC(CO)C(O)C(O)C3O)c(OC)c2)C1CC(=O)OCCc1ccc(O)cc1` (some centres undefined), the activity change, negative = cytotoxicity is reported as 1.38% [at 11.6 µM] (inactive).
With `CC(=O)OC[C@@]12[C@@H](OC(C)=O)C[C@@H](C)[C@](C)([C@@H]3C[C@H]4C=CO[C@H]4O3)[C@H]1CCC[C@]21CO1` the “activity change, negative = cytotoxicity” value was 2.43% [at 25.3 µM] (inactive).
In the case of `C=CC1(C)CC(OC(=O)C(=C)C(O)COC(C)=O)C(C(=C)C(=O)OC)C(O)C1C(=C)CO` (centres undefined), the “activity change, negative = cytotoxicity” value is reported as -3.94% [at 25.3 µM] (inactive).
`CC(=C/C(=O)O)/C=C/[C@]1(O)[C@@]2(C)CO[C@]1(C)C[C@H](O[C@@H]1O[C@H](CO)[C@@H](O)[C@H](O)[C@H]1O)C2` was tested, and the “activity change, negative = cytotoxicity” value was -0.0804% [at 25.3 µM] (inactive).
In the case of `CC1CCC2(C)C(CC(O)C(O)C23CO3)C1(C)CCC1=CC(=O)OC1O` (centres undefined), the “activity change, negative = cytotoxicity” value is reported as 2.63% [at 38.5 µM] (inactive).
In the case of `CC1CCC2(NC1)OC1C(=O)C3C4CCC5CC(O[C@@H]6O[C@H](CO)[C@@H](O)[C@H](O)[C@H]6O[C@@H]6O[C@@H](C)[C@H](O)[C@@H](O)[C@H]6O)CCC5(C)C4CCC3(C)C1C2C` (some centres undefined), the “activity change, negative = cytotoxicity” value is reported as -0.391% [at 25.3 µM] (inactive).
In the case of `Cc1nn(C)c(COc2ccc(N3CCN(S(=O)(=O)N(C)C)CC3)cc2)c1-c1cccc2c(CCCOc3cccc4ccccc34)c(C(=O)O)n(CCN3CCOCC3)c12`, the “activity change, negative = cytotoxicity” value is reported as 7.81% (inactive).
`C=C(C)[C@@H](C)[C@H]1O[C@]23C[C@]4(CO2)C(CCC2[C@@]5(C)CC[C@H](O[C@@H]6OC[C@H](O)[C@H](O[C@@H]7O[C@H](CO)[C@@H](O)[C@H](O)[C@H]7O)[C@H]6O[C@@H]6O[C@@H](CO)[C@H](O)[C@H]6O)C(C)(C)C5CC[C@]24C)C3[C@@](C)(O)[C@@H]1OC(C)=O` (some centres undefined) was tested, and the activity change, negative = cytotoxicity was 4.13% [at 11.6 µM] (inactive).
For `CCCCN(CCCC)C(=O)CN1C[C@H](c2ccc3c(c2)OCO3)[C@@H](C(=O)O)[C@@H]1c1ccc(OC)cc1`, the “activity change, negative = cytotoxicity” value was 9.24% (inactive).
`COc1c(C)c(OCC=C(C)C)cc2c1C(=O)NC2=O` was tested, and the “activity change, negative = cytotoxicity” value was -6.08% (inactive).
With `COC(=O)C1=CO[C@@H](O[C@@H]2O[C@H](CO)[C@@H](O)[C@H](O)[C@H]2O)[C@@H]2[C@@H](C(=O)OC)[C@@H](O)C(O)[C@H]12` (some centres undefined) the “activity change, negative = cytotoxicity” value was 0.896% [at 25.3 µM] (inactive).
For `C=C(C(=O)O)C1CCC(C)C2CCC(=O)OC2(C)C1` (centres undefined), the “activity change, negative = cytotoxicity” value was 4.06% (inactive).
With `COc1cc(/C=C/C(=O)O[C@H]2[C@H](OC(=O)/C=C/c3cc(OC)c(O)c(OC)c3)O[C@H](CO[C@@H]3O[C@H](CO)[C@@H](O)[C@H](O)[C@H]3O)[C@@H](O)[C@@H]2O)ccc1O` the “activity change, negative = cytotoxicity” value was 5.48% [at 25.3 µM] (inactive).
With `COc1c(C)c2c(c(O)c1C/C=C(\C)CC/C=C(\C)CCC(=O)O)C(=O)OC2` the “activity change, negative = cytotoxicity” value was 7.67% [at 38.5 µM] (inactive).
`C=C1[C@H]2CC[C@]3(O)[C@@](CC[C@@H]4[C@](C)(C(=O)O)CCC[C@]43C)(C2)[C@H]1OC(=O)/C(C)=C\C` was tested, and the “activity change, negative = cytotoxicity” value was -0.192% [at 25.3 µM] (inactive).
With `CC(=O)O[C@H]1[C@H](Oc2ccccc2COC(=O)C2(O)C=CCCC2=O)O[C@H](CO)[C@@H](O)[C@@H]1O` (some centres undefined) the “activity change, negative = cytotoxicity” value was -2.87% [at 25.3 µM] (inactive).
In the case of `OCC1=CC[C@@H]2C=CO[C@@H](O[C@@H]3O[C@H](CO)[C@@H](O)[C@H](O)[C@H]3O)[C@H]12`, the “activity change, negative = cytotoxicity” value is reported as 2.55% [at 38.5 µM] (inactive).
`CC[C@H]1OC(=O)C[C@@H](O)[C@H](C)[C@@H](O[C@@H]2O[C@H](C)[C@@H](O)[C@H](N(C)C)[C@H]2O)[C@@H](CCN2C[C@H](C)C[C@H](C)C2)C[C@@H](C)C(=O)/C=C/C(C)=C/[C@@H]1CO[C@@H]1O[C@H](C)[C@@H](O)[C@@H](OC)[C@H]1OC` was tested, and the “activity change, negative = cytotoxicity” value was 9.78% (inactive).
With `COc1cc(C2Oc3c(OC)cc(/C=C/C(=O)OC[C@H]4O[C@@H](OC(C)(C)C(=O)O)[C@H](O)[C@@H](O)[C@@H]4O)cc3C2CO)ccc1O` (some centres undefined) the “activity change, negative = cytotoxicity” value was -3.08% [at 25.3 µM] (inactive).
In the case of `CC(=O)OCCC(C)CCC1C(C)(O)CCC2C(C)(C)CCCC21C` (centres undefined), the “activity change, negative = cytotoxicity” value is reported as -1.81% [at 38.5 µM] (inactive).
